The nature of experiment [1]: NCI Yeast Anticancer Drug Screen. Data for the rad50 strain (AID 155).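 Note: 0% = growth of vehicle-only cultures of the same strain.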 Conditions: S. cerevisiae rad50 strain growth inhibition; at 50.0 µM; active compounds read high. In short, it runs like this:
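Relative growth inhibition (compound vs vehicle) was measured in yeast with a defined repair-gene alteration.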

Experiment [2] can be described thus: NCI Yeast Anticancer Drug Screen. Data for the mec2-1 strain (AID 157). Particulars: S. cerevisiae mec2-1 strain, at 50.0 µM, active compounds read high. The method, boiled down:
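Vehicle-treated cultures served as reference for growth inhibition of compound-exposed mec2-1 yeast.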

A short description of experiment [3]: NCI Yeast Anticancer Drug Screen. Data for the sgs1 mgt1 strain (AID 161).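 Note: 0% = growth of cultures given vehicle only.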 Conditions: S. cerevisiae sgs1 mgt1 strain, at 50.0 µM, active compounds read high. The method, boiled down: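 Test agents were incubated with a DNA-repair-mutant yeast strain. Growth was then read and compared against vehicle-treated controls.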
The nature of experiment [4]: NCI Yeast Anticancer Drug Screen. Data for the cln2 rad14 strain (AID 165).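 Note: 0% = growth equal to vehicle treated cultures.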 Particulars: S. cerevisiae cln2 rad14 strain, at 50.0 µM, active compounds read high. In short, it runs like this:
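Each compound was tested on cln2 rad14 yeast. Inhibition of growth was calculated against vehicle-exposed controls.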

Experiment [5] in a line: NCI Yeast Anticancer Drug Screen. Data for the bub3 strain (AID 167). Particulars: S. cerevisiae bub3 mutant strain, at 50.0 µM, active compounds read high. In short, it runs like this: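 Screening used yeast with an engineered genetic alteration affecting cell cycle control. Compound-exposed cultures were compared with vehicle cultures, and reduced growth was taken as inhibition.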

Experiment [6] is described as follows: NCI Yeast Anticancer Drug Screen. Data for the mlh1 rad18 strain (AID 175). Particulars: S. cerevisiae mlh1 rad18 strain growth inhibition; at 50.0 µM; active compounds read high. In short, it runs like this: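 Vehicle-treated cultures served as the reference for growth inhibition in a yeast strain carrying DNA damage repair alterations exposed to each compound.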

This is part of a sample that, as a whole, favours compounds with a hit. Of some 79,000 tested, about 15% had one in any assay. Unmarked numbers belong to inactive results. Activity calls are given as the source filed them. Cut-off read from the data, not from the text of the source: active = growth inhibition above about 70%; inactive = the rest.

Regarding `CCOC(=O)C(=CNc1cc(OC)cc2cccnc12)C(=O)OCC`, the growth inhibition in experiment [1] was -12.8%; in experiment [2] it was 4.1%; in experiment [3], 0.15%; in experiment [4], 18.8%; in experiment [5] it was 16.1%; in experiment [6] it was -11.4%.

Take `COc1ccc(-c2oc(/C=N/NC(N)=S)c([N+](=O)[O-])c2-c2ccc(OC)c(OC)c2)cc1OC`: the growth inhibition is 44.6% in experiment [1]; 22.8% in experiment [2]; 44% in experiment [3]; 24.4% in experiment [4]; 28.9% in experiment [5]; 34.6% in experiment [6].

In the case of `O=C1OC(c2ccc([N+](=O)[O-])cc2)=N/C1=C\c1ccccc1`, the growth inhibition in experiment [1] was 1.85%; in experiment [2], 4.5%; in experiment [3] it was 11.1%; in experiment [4], 5.45%; in experiment [5], 6.25%; in experiment [6] it was -11.5%.

For the compound `O=C(c1ccccc1)C(C(c1ccccc1)N1CCOCC1)N1CCOCC1` (stereo unspecified), the growth inhibition in experiment [1] is -19.1%; in experiment [2] it was 2.2%; in experiment [3], -4.55%; in experiment [4] it was -9.45%; in experiment [5] it was -5.7%; in experiment [6], 0.65%.

Consider `CC1(C)OC2(C)CCC1C1C2N1C(=O)Nc1cccc2ccccc12` (stereo unspecified), for which the growth inhibition in experiment [1] is -9%; in experiment [2], -9.5%; in experiment [3] it was -1.35%; in experiment [4], -6.5%; in experiment [5] it was -3.75%; in experiment [6], -22.8%.

With `Cc1ccccc1C1CCCCC1OS(C)(=O)=O` (stereo unspecified), the growth inhibition in experiment [1] was -6.3%; in experiment [2] it was -1.35%; in experiment [3] it was -15.2%; in experiment [4], -7.6%; in experiment [5], 7.1%; in experiment [6] it was -11.1%.

On to `CN(CCO)CCC1COc2ccccc2O1` (stereo unspecified), for which the growth inhibition is 2.1% in experiment [1]; -29.6% in experiment [2]; 0.25% in experiment [3]; 12.1% in experiment [4]; -1.05% in experiment [5]; 1.25% in experiment [6].

Consider `CCOC(=O)/C(C#N)=C/c1ccnc2ccccc12`, for which the growth inhibition in experiment [1] was -39.7%; in experiment [2], -46.5%; in experiment [3], -30.8%; in experiment [4], -45.4%; in experiment [5], -29.1%; in experiment [6], -23.1%.

Take `CCCCCCCCNC(=O)c1ccccc1C(=O)O`: the growth inhibition in experiment [1] is 1.6%; in experiment [2], 14.9%; in experiment [3], 51.2%; in experiment [4], -32.8%; in experiment [5] it was 44.6%; in experiment [6], 13.4%.

Take `CN(C(=O)c1ccc(Cl)c(Cl)c1)C(c1ccco1)P(=O)(c1ccccc1)c1ccccc1` (stereo unspecified): the growth inhibition in experiment [1] is 54%; in experiment [2] it was 46.2%; in experiment [3], 78.4% (active); in experiment [4], 17.2%; in experiment [5], 50.4%; in experiment [6], 45.9%.

For the compound `N#C/C(=C/c1cccc2ccccc12)C(=O)c1ccccc1`, the growth inhibition was 36.9% in experiment [1]; -2.75% in experiment [2]; 3.6% in experiment [3]; 26.9% in experiment [4]; -3.75% in experiment [5]; -5.5% in experiment [6].

On to `COc1cccc(N2CCN(CC(O)COc3ccc(N)cc3)CC2)c1` (stereo unspecified), for which the growth inhibition was 36.1% in experiment [1]; 25.1% in experiment [2]; 31.9% in experiment [3]; 30.6% in experiment [4]; 25.1% in experiment [5]; 44% in experiment [6].

For the compound `O=CNc1ccccc1O`, the growth inhibition was -2.55% in experiment [1]; -17.5% in experiment [2]; -25% in experiment [3]; 19.9% in experiment [4]; -14.3% in experiment [5]; 14.9% in experiment [6].

Consider `O=C1CCC(=O)N1Cc1ccc(Cl)cc1`, for which the growth inhibition is -4.7% in experiment [1]; 5.5% in experiment [2]; -1.1% in experiment [3]; -13.6% in experiment [4]; -3.8% in experiment [5]; -4.1% in experiment [6].

`O=C(N=Nc1c(O)[nH]c2c(Cl)cc(Cl)cc12)c1ccccc1O`: the growth inhibition in experiment [1] is -1.1%; in experiment [2], -0.55%; in experiment [3] it was -9.5%; in experiment [4] it was 12.5%; in experiment [5], -8.95%; in experiment [6], 3.85%.

Consider `Cc1ccc(N=Nc2c(C)nc(N)nc2C)cc1`, for which the growth inhibition in experiment [1] was 7.5%; in experiment [2], 13.9%; in experiment [3], -12.7%; in experiment [4] it was -2.85%; in experiment [5], 12.1%; in experiment [6] it was -6.55%.

`NC(=O)C1CC(I)C2CC1C(=O)O2` (stereo unspecified): the growth inhibition is 1.45% in experiment [1]; -4.3% in experiment [2]; -4.45% in experiment [3]; 4.3% in experiment [4]; 0.35% in experiment [5]; -6.5% in experiment [6].

Take `O=NNc1ccc(Sc2ccc(NN=O)nc2)cc1`: the growth inhibition in experiment [1] was 4.65%; in experiment [2] it was -7.4%; in experiment [3], 8.45%; in experiment [4], 17%; in experiment [5], -3.15%; in experiment [6] it was 21.9%.

Regarding `c1ccc2c(c1)CCC/C2=N\OCC1CO1` (stereo unspecified), the growth inhibition in experiment [1] was -7.5%; in experiment [2] it was -28.4%; in experiment [3] it was -35.2%; in experiment [4], -3.1%; in experiment [5], -33.1%; in experiment [6], 7.05%.

On to `CSC1=N[C@H](c2ccccc2)CS1`, for which the growth inhibition in experiment [1] is 21.9%; in experiment [2], -9.85%; in experiment [3], 21.7%; in experiment [4], -3.1%; in experiment [5] it was 20.2%; in experiment [6] it was 23.4%.

As for `CCOC(OCC)C(N)=O`, the growth inhibition in experiment [1] was 2.75%; in experiment [2], -12.1%; in experiment [3] it was -1.6%; in experiment [4] it was 11.3%; in experiment [5], -6.3%; in experiment [6] it was 2.65%.

The values above are taken from PubChem BioAssay (NCI).
